Results taken from PubChem BioAssay (EPA / NIEHS).
Several values for one entry are separate records, joined by “and”; a condition that tells them apart may be missing. Equal values may be shown once. The source holds several records for some structures; these can differ, active in one and inactive in another. Activity calls are given as the source filed them. Rule for the calls: active = hit-call score of the fitted dose curve at least 0.9, where 1 is the maximum; inactive = score below 0.9.

Columns and labels:
[1] = read-out: Plasminogen activator inhibitor-1 (PAI1), SERPINE1 (gene 5054); assay: BSK_CASM3C_PAI1: BioMAP Diversity Plus: CASM3C Assay for Plasminogen activator inhibitor-1 (PAI1) Biomarker Activity (AID 2284284); conditions: primary human coronary artery smooth muscle cells;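 note: PAI-1 protein level measured by ELISA 24 h after dosing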
[2] = read-out: Monocyte Chemoattractant Protein-1 (MCP1), CCL2 (gene 6347); assay: BSK_hDFCGF_MCP1: BioMAP Diversity Plus: hDFCGF Assay for Monocyte Chemoattractant Protein-1 (MCP1) Biomarker Activity (AID 2284285); conditions: primary human foreskin fibroblasts
Outline: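 MCP-1 ELISA readout was taken 24 hours after dosing primary human dermal fibroblasts in the hDFCGF system, with DMSO as baseline. Parallel sulforhodamine B staining of total protein tracked overt cytotoxicity.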

[3] = read-out: Vascular cell adhesion molecule 1 (VCAM1), VCAM1 (gene 7412); assay: BSK_IMphg_VCAM1: BioMAP Diversity Plus: IMphg Assay for Vascular cell adhesion molecule 1 (VCAM1) Biomarker Activity (AID 2284286); conditions: primary human endothelial cells with macrophages
Outline: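 ELISA read-out of VCAM-1 on venular endothelial cell/macrophage co-cultures at 24 h post-treatment, with DMSO as baseline and positive-direction fitting. Parallel sulforhodamine B total-protein staining (560 nm) served as the overt cytotoxicity measure.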

[4] = read-out: Intercellular Adhesion Molecule 1 (ICAM1), ICAM1 (gene 3383); assay: BSK_hDFCGF_ICAM1: BioMAP Diversity Plus: hDFCGF Assay for Intercellular Adhesion Molecule 1 (ICAM1) Biomarker Activity (AID 2284287); conditions: primary human foreskin fibroblasts
Outline: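 ICAM-1 ELISA readout 24 h after dosing, DMSO as baseline, in human dermal foreskin fibroblast cultures. Cytotoxicity checked in parallel wells by SRB staining (0.1% SRB, 10% TCA fixation, 560 nm).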

[5] = read-out: TIMP metallopeptidase inhibitor 2 (TIMP2), TIMP2 (gene 7077); assay: BSK_hDFCGF_TIMP2: BioMAP Diversity Plus: hDFCGF Assay for TIMP metallopeptidase inhibitor 2 (TIMP2) Biomarker Activity (AID 2284289); conditions: primary human foreskin fibroblasts
Outline: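 Primary human foreskin fibroblasts in the hDFCGF system, dosed for 24 h; TIMP-2 level measured by ELISA, fitted in the positive direction against DMSO; cytotoxicity checked in parallel by sulforhodamine B total protein staining.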

[6] = read-out: Interleukin-1 alpha (IL1a), IL1A (gene 3552); assay: BSK_IMphg_IL1a: BioMAP Diversity Plus: IMphg Assay for Interleukin-1 alpha (IL1a) Biomarker Activity (AID 2284290); conditions: primary human endothelial cells with macrophages
Outline: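 IL-1α is quantified by ELISA at 24 h in the endothelial/macrophage IMphg co-culture, with gain of signal fitted relative to DMSO. Parallel SRB total-protein staining flags overt toxicity.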

[7] = read-out: E-selectin (Homo sapiens) (UniProt P16581); assay: BSK_IMphg_ESelectin: BioMAP Diversity Plus: IMphg Assay for Eselectin Biomarker Activity (AID 2284291); conditions: primary human endothelial cells with macrophages
Outline: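 Analysed against DMSO baseline in the positive fitting direction, this endpoint is an ELISA read of E-selectin. It comes from human venular endothelial cells co-cultured with macrophages, sampled 24 h post-dose.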

[8] = BSK_IMphg_SRB: Viability Assessment in the BioMAP Diversity Plus: IMphg Assay (AID 2284292); conditions: primary human endothelial cells with macrophages;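 note: measured one day after compound addition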
Outline: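 SRB viability endpoint: cultures of human endothelial cells plus macrophages fixed with 10% TCA, stained with 0.1% SRB, read at 560 nm 24 h post-dosing. Only gain-of-signal fitted, relative to DMSO.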

[9] = read-out: Macrophage colony-stimulating factor (MCSF), CSF1 (gene 1435); assay: BSK_IMphg_MCSF: BioMAP Diversity Plus: IMphg Assay for Macrophage colony-stimulating factor (MCSF) Biomarker Activity (AID 2284293); conditions: primary human endothelial cells with macrophages
Outline: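 M-CSF was measured by ELISA in human venular endothelial cell/macrophage co-cultures dosed for 24 hours. Sulforhodamine B staining of parallel cultures assessed cytotoxicity; data fitted against DMSO baseline.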

[10] = read-out: Interleukin-10 (IL10), IL10 (gene 3586); assay: BSK_IMphg_IL10: BioMAP Diversity Plus: IMphg Assay for Interleukin-10 (IL10) Biomarker Activity (AID 2284294); conditions: primary human endothelial cells with macrophages
Outline: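 IL-10 read by ELISA after 24 h chemical exposure of primary human venular endothelial cell/macrophage cocultures, with DMSO as baseline. Parallel SRB staining (560 nm) gauged overt cytotoxicity.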

[11] = BSK_IMphg_SRB.Mphg: Macrophage Viability Assessment in the BioMAP Diversity Plus: IMphg Assay (AID 2284295); conditions: primary human endothelial cells with macrophages
Outline: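 Cytotoxicity read-out: parallel cultures fixed with 10% TCA, stained with 0.1% sulforhodamine B, read at 560 nm. System combines venular endothelium and macrophages; sampled 24 h post-dosing, fitted positively relative to DMSO control.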

[12] = read-out: Thrombomodulin, THBD (gene 7056); assay: BSK_LPS_Thrombomodulin: BioMAP Diversity Plus: LPS Assay for Thrombomodulin Biomarker Activity (AID 2284296); conditions: primary human HUVEC with PBMC
Outline: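 Thrombomodulin on the surface of LPS-activated endothelial/PBMC co-cultures was quantified by ELISA at 24 hours post-dosing, with DMSO as baseline. Parallel SRB total-protein staining flagged overt cytotoxicity.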

CD40, CD40 (gene 958) = assay: BSK_IMphg_CD40: BioMAP Diversity Plus: IMphg Assay for CD40 Biomarker Activity (AID 2284288); conditions: primary human endothelial cells with macrophages
Outline: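 ELISA read-out of cell-surface CD40 at 24 h in human venular endothelial cell/macrophage co-cultures. Activity fitted in the positive direction against DMSO; parallel SRB staining (560 nm) gauges overt cytotoxicity.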

CD69, CD69 (gene 969) = assay: BSK_LPS_CD69: BioMAP Diversity Plus: LPS Assay for CD69 Biomarker Activity (AID 2284303); conditions: primary human HUVEC with PBMC
Outline: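 CD69 surface levels were read by ELISA after 24 h chemical treatment of an LPS-stimulated HUVEC plus PBMC co-culture; positive-direction fit against DMSO vehicle.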

[13] = IUF_NPC2c_oligodendrocyte_migration_120hr: Leibniz Research Institute for Environmental Medicine (IUF) 120-hour Neural Progenitor Cell Migration Assay for Oligodendrocyte Migration (NPC2c) (AID 2284297);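 note: O4-positive oligodendrocyte migration distance divided by radial glia migration distance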
Outline: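 Primary hNPC spheres migrating on extracellular matrix, exposed five days to a 7-point dilution series with solvent control. Oligodendrocyte migration was scored by high-content imaging of O4 immunostaining and expressed relative to radial glia distance.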

[14] = IUF_NPC2a_radial_glia_migration_120hr: Leibniz Research Institute for Environmental Medicine (IUF) 120-hour Neural Progenitor Cell Migration Assay for Radial Glia Migration (NPC2a) (AID 2284298)
Outline: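 In this multiplexed test, fetal hNPC spheres migrate radially on poly-D-lysine/laminin in N2 medium (37C, 5% CO2, pH 7.2-7.6) under continuous compound exposure over five days. Migration is scored at 120 h from automated Hoechst nuclear imaging.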

[15] = IUF_NPC2a_radial_glia_migration_72hr: Leibniz Research Institute for Environmental Medicine (IUF) 72-hour Neural Progenitor Cell Migration Assay for Radial Glia Migration (NPC2a) (AID 2284299)
Outline: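 Radial glia migration (µm, sphere core edge to migration front, four directions averaged) from brightfield images at 72 h; hNPC spheres differentiating on PDL/laminin in N2 medium, compound exposure at 7 concentrations from plating.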

[16] = IUF_NPC2b_neuronal_migration_120hr: Leibniz Research Institute for Environmental Medicine (IUF) 120-hour Neural Progenitor Cell Migration Assay for Neuron Migration (NPC2b) (AID 2284300)
Outline: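 Neurons identified by TUBB3 immunostaining and Hoechst nuclei; migration distance measured automatically on fixed wells at 120 h, normalized to glia migration. Exposure spanned five days of differentiation in N2 medium, seven test concentrations.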

[17] = IUF_NPC3_neuronal_differentiation_120hr: Leibniz Research Institute for Environmental Medicine (IUF) 120-hour Neuronal Differentiation Assay (NPC3) (AID 2284301)
Outline: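 Value is percent TUBB3-positive neurons among Hoechst-stained nuclei in the migration area, scored by trained CNN after 120 h differentiation. Primary hNPC spheres on poly-D-lysine/laminin, N2 medium, continuous dosing from day 0, half-refeed day 3; DMSO reference.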

[18] = IUF_NPC4_neurite_length_120hr: Leibniz Research Institute for Environmental Medicine (IUF) 120-hour Neuronal Morphology Assay for Neurite Length (NPC4) (AID 2284302)
Outline: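 Neurite length, the mean in um across TUBB3-stained neurons, is derived by skeletonization of high-content images after 120 h differentiation. Compound exposure, 7 concentrations plus solvent control, ran from plating of hNPC spheres on poly-D-lysine/laminin, with medium half-replaced on day 3.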

Measured: AC50

Sequence of E-selectin (Homo sapiens) (P16581 whole entry, looked up): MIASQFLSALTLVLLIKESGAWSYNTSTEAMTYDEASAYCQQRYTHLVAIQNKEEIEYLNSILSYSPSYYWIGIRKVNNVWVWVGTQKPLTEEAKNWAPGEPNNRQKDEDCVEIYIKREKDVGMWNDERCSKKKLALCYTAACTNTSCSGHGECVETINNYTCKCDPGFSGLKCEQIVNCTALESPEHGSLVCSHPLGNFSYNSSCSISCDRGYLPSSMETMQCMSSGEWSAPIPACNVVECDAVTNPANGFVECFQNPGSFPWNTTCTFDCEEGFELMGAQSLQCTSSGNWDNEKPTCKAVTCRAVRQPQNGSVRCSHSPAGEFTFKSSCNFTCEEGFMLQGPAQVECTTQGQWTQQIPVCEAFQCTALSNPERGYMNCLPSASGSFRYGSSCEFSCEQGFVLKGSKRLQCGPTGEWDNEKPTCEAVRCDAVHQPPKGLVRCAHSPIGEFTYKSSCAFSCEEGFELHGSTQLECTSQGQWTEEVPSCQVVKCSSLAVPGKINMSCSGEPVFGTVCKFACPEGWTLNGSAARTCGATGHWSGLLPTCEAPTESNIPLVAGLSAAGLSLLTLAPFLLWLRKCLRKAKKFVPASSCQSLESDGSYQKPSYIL

O=C(Cl)C(F)(F)C(F)(F)C(F)(F)C(F)(F)C(F)(F)C(F)(F)C(F)(F)C(F)(F)F
inactive: [1] | [2] | [4] | [5] | [6] | [7] | [9] | [10] | [11] | [12]
active: [2] 49.5 µM and 46.4 µM | [3] 35.9 µM and 46.8 µM and 46.3 µM | [4] 16.5 µM and 19.9 µM | [5] 1.59 µM | [7] 40.2 µM | [8] 54.8 µM and 40 µM and 47.8 µM | [10] 51.8 µM and 44.2 µM | [12] 40.9 µM and 21.5 µM

FC(F)(F)C(F)(F)C(F)(F)N(C(F)(F)C(F)(F)C(F)(F)F)C(F)(F)C(F)(F)C(F)(F)F
not listed: [13] | [14] | [15] | [16] | [17] | [18]
inactive: all other assays above

FC(F)(F)C(F)(F)C(F)(F)C(F)(F)C(F)(F)C(F)(F)C(F)(F)C(F)(F)CCS
active: [2] 1.2 µM | [5] 0.0245 µM
inactive: [1] | [2] | [3] | [4] | CD40, CD40 (gene 958) | [5] | [6] | [7] | [8] | [9] | [10] | [11] | [12]

CCCCCCOC(=O)c1ccccc1O
active: [2] 18.2 µM and 22.9 µM | [4] 37.9 µM and 29.9 µM | [5] 31.2 µM and 20.2 µM
inactive: [1] | [12]

C=CC(F)(F)C(F)(F)C(F)(F)C(F)(F)C(F)(F)C(F)(F)C(F)(F)C(F)(F)F
not listed: CD40, CD40 (gene 958) | CD69, CD69 (gene 969) | [13] | [14] | [15] | [16] | [17] | [18]
inactive: all other assays above

FC(F)(F)C(F)(F)C(F)(F)C(F)(F)C(F)(F)C(F)(F)C(F)(F)Br
not listed: CD40, CD40 (gene 958) | CD69, CD69 (gene 969) | [13] | [14] | [15] | [16] | [17] | [18]
inactive: all other assays above

OCCCC(F)(F)C(F)(F)C(F)(F)F
not listed: CD40, CD40 (gene 958) | [13] | [14] | [15] | [16] | [17] | [18]
inactive: all other assays above

OC[C@@H](O)[C@@H](O)[C@H](O)[C@@H](O)CO
inactive: [13] | [14] | [15] | [16] | [17] | [18]

CCCCCCCCC(F)(F)C(F)(F)C(F)(F)C(F)(F)C(F)(F)C(F)(F)F
not listed: CD40, CD40 (gene 958) | CD69, CD69 (gene 969) | [13] | [14] | [15] | [16] | [17] | [18]
inactive: all other assays above

O=C(O)C(F)(F)C(F)(F)C(F)(F)C(F)(F)F
not listed: CD40, CD40 (gene 958) | [13] | [14] | [15] | [16] | [17] | [18]
inactive: all other assays above

O=C(O)C(F)(F)C(F)(F)C(F)(F)F
not listed: CD40, CD40 (gene 958) | CD69, CD69 (gene 969) | [13] | [14] | [15] | [16] | [17] | [18]
inactive: all other assays above

FC(F)(F)C(F)(F)C(F)(F)CI
active: [12] 1.34 µM
inactive: [1] | [2] | [3] | [4] | [5] | [6] | [7] | [8] | [9] | [10] | [11] | [12]

NC(=O)C(F)(F)C(F)(F)C(F)(F)C(F)(F)F
not listed: CD40, CD40 (gene 958) | [13] | [14] | [15] | [16] | [17] | [18]
inactive: all other assays above

O=C(O)C(F)(OC(F)(F)C(F)(OC(F)(F)C(F)(F)C(F)(F)F)C(F)(F)F)C(F)(F)F (centres undefined)
not listed: CD40, CD40 (gene 958) | [13] | [14] | [15] | [16] | [17] | [18]
inactive: all other assays above

FC(F)(F)C(F)(F)C(F)(F)C(F)(F)C(F)(F)C(F)(F)C(F)(F)C(F)(F)F
not listed: CD40, CD40 (gene 958) | [13] | [14] | [15] | [16] | [17] | [18]
inactive: all other assays above
